# Assay outcomes as filed in PubChem.
# Spn DPM-DC inh = S. pneumoniae DPM-DC inhibitors, primary screen, biochemical, PK/LDH-coupled NADH fluorescence. purified DPM-DC. calls only at 10 µM. 65,000 tested, 0.49% active. AID 556, 2006;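 active = the 320 compounds with the highest percent inhibition in the single-dose primary screen, excluding strongly autofluorescent ones, cut at about 32% in these data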;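 note: kinetic rate of NADH fluorescence loss reporting ADP formed by the decarboxylase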
# Abs 340nm = compound light absorbance at 340 nm, profiling panel, artefact control, biochemical, MLSMR library, data from PS, PMK, MK assays; fold change at 10 µM; 65,000 tested, under 10 active; compound absorbance at 340 nm, fold over control;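 active = at 10 µM dose, initial 340 nm absorbance at least 2 fold that of control wells; inactive = change under 2 fold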;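 note: initial absorbance extrapolated from kinetic A340 decline of NADH oxidation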
# PMK inhibit = S. pneumoniae PMK inhibitors, primary screen, biochemical, mevalonate pathway, pilot trial included; inhibition, % at 10 µM; phosphomevalonate kinase (Streptococcus pneumoniae D39); 65,000 tested, 0.49% active; purified PMK, PK/LDH-coupled NADH absorbance 340 nm; AID 539, 2006;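 active = top-ranked compounds by inhibition in the single 10 µM screen, taking a fixed number of the strongest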;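 note: 0% = full reaction with DMSO carrier and 100% = background rate without enzyme reaction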
# NADH enzymes = inhibitors of PK/LDH coupling enzymes, profiling panel, artefact control, biochemical, MLSMR library. AID 774, 2007. 65,000 tested, 0.02% active. coupled PK/LDH NADH assays, four targets. IC50, µM (series often up to 10 µM), for the others: at the top dose inhibition;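 active = single-dose screening hits from any of four coupled enzyme assays that gave an IC50 when retested across doses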;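 note: the DPM-DC format reads NADH fluorescence rather than 340 nm absorbance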
# Autofluor 339 = intrinsic fluorescence of library compounds, ex339/em460 – biochemical, MLSMR library, data from DPM-DC assay, artefact control, profiling panel; 65,000 tested, 5.5% active; compound autofluorescence, ex339/em460 nm, NADH buffer; hits give high values; 1 = no-compound wells, NADH background; fluorescence fold increase at 10 µM;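 active = at 10 µM, mean starting fluorescence two-fold or more over control wells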;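 note: signal is the first read of a kinetic run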
# MK inhibit = S. pneumoniae MK inhibitors, primary screen, biochemical, PK/LDH-coupled NADH absorbance | purified MK, PK/LDH-coupled NADH absorbance 340 nm | AID 555, 2006 | inhibition, % at 10 µM | mevalonate kinase [Streptococcus pneumoniae D39] | 65,000 tested, 0.48% active;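 active = ranked among the strongest by inhibition in the single 10 µM screen, a fixed top-ranked set picked for dose follow-up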
# The depositor's hits bear a star; i = inactive; / = no result shown; + = active, no number. In the library only some 6.8% were active in any assay of this set; here they are far more common.
SMILES,Spn DPM-DC inh,Abs 340nm,PMK inhibit,NADH enzymes,Autofluor 339,MK inhibit
CCOC(=O)c1ccc(CNC(=O)Cn2nnc(-c3ccc(C)cc3)n2)o1,i,1,10,3%,1,0
COc1cc(-c2nc3cnccn3c2Nc2ccc3c(c2)OCCO3)ccc1O,i,1.1,0,8%,1.5,7
COc1cc(NC(=O)c2ncn[nH]2)cc(OC)c1OC,i,1,1,1%,1.1,1
CCCCc1cc(=O)oc2c(CN3CCCC3)c(O)ccc12,/,1.1,0,2%,2.4*,4
CCn1c2ccccc2c2nc3ccccc3nc21,/,1.1,0,3%,2,6
O=C(Nc1cccnc1)C1CCCN(S(=O)(=O)c2cccc3nsnc23)C1 (configuration not stated),i,1,16,8%,1.1,8
CCOc1ccc(-n2c(-c3ccco3)n[nH]c2=S)cc1,i,0.99,11,25%,1.2,60*
N=c1c(C(=O)NC2CCCCC2)cc2c(=O)n3ccccc3nc2n1CCN1CCOCC1,/,1.1,6,3%,3.9*,0
Cc1cc(Cn2ccnc2)c(C)cc1Cn1ccnc1,i,1,0,1%,1.1,8
COc1ccccc1NC(=O)c1sc2nc(-c3ccco3)ccc2c1N,/,1.1,3,7%,3.8*,11
O=S(=O)(Nc1nc(CN2CCOCC2)nc2sc3c(c12)CCCC3)c1cc(F)ccc1F,i,1,16,6%,1.3,1
CN(c1ccc(C(=O)NC2CC2)cc1)S(=O)(=O)c1ccccc1,i,1,0,0%,1.2,0
COc1nc(-c2ccccc2)ccc1-c1noc(-c2ccc(F)cc2)n1,/,1.1,17,13%,3.8*,9
CCCCC(C(=O)NCCC(C)C)N(CCCN1CCOCC1)C(=O)c1snc(C(N)=O)c1N (configuration not stated),i,1.1,13,7%,2.1*,3
COc1cc(-c2nc3ccccn3c2NCC2CCCO2)ccc1O (configuration not stated),/,1.1,15,8%,3.7*,0
C=CCn1c(-c2ccccc2)nc2nc3ccccc3nc21,/,1.2,21,11%,2.1*,0
CCN(CCCNC(=O)C1CCN(S(=O)(=O)c2cnc[nH]2)CC1)c1cccc(C)c1,i,0.97,23,11%,1,9
Cc1nn(-c2ccc(F)cc2)c2c1cc(C#N)c1nc3ccccc3n12,/,1,2,3%,2.5*,4
CCOc1ccccc1NC(=O)CCSc1nc2n[nH]c(C)c2c(=N)n1-c1ccccc1Cl,i,1,21,13%,1.3,8
C=COC(=O)CSc1nc(-c2cccs2)ccc1C#N,i,1.1,0,3%,2.1*,8
Cc1ccc(C)n1-c1ccc(-c2nnc3n2CCCCC3)s1,i,1.2,4,6%,0.84,0
CCOc1ccc2[nH]c(=O)c(CN(CCO)C(=O)c3ccccc3F)cc2c1,i,1.1,1,6%,3*,0
COc1ccc(-c2nc3ccccc3c(=O)n2CCN2CCOCC2)cc1,i,1,4,3%,1.1,6
N#CC1=C(O)C(c2ccccc2)n2c1nc(=O)c1ccccc12 (configuration not stated),/,1.1,0,2%,5*,3
CCC(C)C(=O)Nc1cc(C(=O)OC)cc(C(=O)OC)c1 (configuration not stated),i,1.1,3,1%,1.2,1
SMILES,Spn DPM-DC inh,Abs 340nm,PMK inhibit,NADH enzymes,Autofluor 339,MK inhibit
CC1CCCC(C)N1c1nnc(N)s1 (configuration not stated),i,1,19,13%,1,14
Cc1nnsc1-c1nc2ccccc2[nH]1,/,1.1,17,9%,4.9*,0
COc1ccc(N(CC(=O)Nc2cc(OC)ccc2OC)S(C)(=O)=O)cc1,i,1,0,17%,1.1,51*
CCCNC(=O)c1c(N)n(-c2cc(OC)cc(OC)c2)c2nc3ccccc3nc12,/,1,17,4%,2.5*,2
COc1cc(NC(=O)c2cc3c(C)nc4ccccc4c3o2)cc(OC)c1OC,i,1.1,18,10%,1,10
O=C(CN1C(=O)COc2ccc(Cl)cc21)N1CCc2ccccc21,i,1,16,11%,1.1,11
O=C(Nc1ccc(Cl)c(C(F)(F)F)c1)C1CCCN(S(=O)(=O)c2cnc[nH]2)C1 (configuration not stated),i,0.98,15,7%,1.1,6
COc1ccc(-c2cc(C(F)(F)F)n3nc(C(=O)Nc4cc(C)on4)cc3n2)cc1OC,/,1.1,2,1%,3.8*,0
COc1ccc(S(=O)(=O)N2CCCC(C(=O)NCc3ccncc3)C2)cc1 (configuration not stated),i,0.99,7,6%,1.1,8
N#C/C(=C\C1CC=CCC1)c1nc2ccccc2[nH]1 (configuration not stated),+,0.99,1,20%,1.4,1
COc1ccc2nc(NC(=O)C3CCCN(S(=O)(=O)c4cccc5nonc45)C3)sc2c1 (configuration not stated),i,1,15,28%,1,70*
CC(C)OC(=O)CC(=O)c1sc2nc3c(cc2c1N)CN(C)CC3,/,1.1,19,12%,4.8*,4
COC(=O)CSc1nc2cc(C)cc(C)c2cc1C#N,i,1,12,6%,1.1,0
Nc1nnc(SCc2ccccc2F)n1-c1ccccc1,i,1,5,5%,1.1,7
CCOc1ccc(N(CC(=O)NC2CCCC2)S(=O)(=O)c2c(C)[nH]c(=O)[nH]c2=O)cc1,i,1,0,2%,1.1,1
c1ccc(C2Nc3ccccc3-c3nc4ccccc4n32)nc1 (configuration not stated),/,1.1,1,5%,2.3*,9
N#Cc1cc2c(=O)n3ccccc3nc2n(CCN2CCOCC2)c1=O,/,1.1,12,8%,3.9*,4
COC(=O)c1ccc(C(=O)OC)c(NC(=O)c2cnc3n(c2=O)CCS3)c1,i,1.1,10,9%,2.4*,1
Cc1noc(C)c1C(=O)Nc1sc(C)c(C)c1C#N,i,1,0,4%,1,11
Cc1csc(C(C#N)C(=O)c2ccc(S(=O)(=O)N3CCCC3)cc2)n1 (configuration not stated),i,1.1,25*,8%,0.99,0
N#Cc1c2n(c(=S)n(-c3ccccn3)c1=O)CCCCC2,i,1,16,3%,1,2
